This passage reports activation results from PubChem BioAssay AID1508602 (The Scripps Research Institute Molecular Screening Center, 2020).

Hit rate of the full screen: of about 650,000 compounds, about 6,800 (1%) were called active. The entries come from a sample that favours actives as a whole. A number with no mark means an inactive call. No stated cut-off is given here; in the data, active means activation above about 4.9%; inactive means the rest.

Sequence of G-protein coupled receptor 151 (Homo sapiens) (Q8TDV0 whole entry, looked up): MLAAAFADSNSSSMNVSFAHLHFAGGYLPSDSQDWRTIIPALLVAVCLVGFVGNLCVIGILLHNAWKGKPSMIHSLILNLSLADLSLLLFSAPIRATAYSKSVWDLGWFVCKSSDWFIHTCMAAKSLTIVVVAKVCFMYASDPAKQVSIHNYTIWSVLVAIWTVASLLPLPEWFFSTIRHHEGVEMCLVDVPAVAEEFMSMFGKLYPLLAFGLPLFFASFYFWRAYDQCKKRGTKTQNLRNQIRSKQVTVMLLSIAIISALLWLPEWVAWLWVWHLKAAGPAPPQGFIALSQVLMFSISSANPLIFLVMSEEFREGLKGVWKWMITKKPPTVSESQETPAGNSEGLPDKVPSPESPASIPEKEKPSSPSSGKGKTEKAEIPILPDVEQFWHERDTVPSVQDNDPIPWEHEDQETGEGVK

The assay concerns the target G-protein coupled receptor 151 (Homo sapiens) (UniProt Q8TDV0). Kind of assay: activates the human receptor GPR151, primary screen, cell-based, PathHunter beta-arrestin, luminescence (AID 1508602).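 Further: 0% = median of compound wells and 100% = cells with positive control.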 To be noted: PathHunter beta-arrestin GPR151 cells, at 11.2 µM, hits give high values.
Take `COC(=O)c1ccccc1NC(=O)c1ccc(CN(c2ccc(C)c(C)c2)S(C)(=O)=O)cc1`: the activation was -0.0331%. The value for `c1cncc(Nc2nc(NC3CC3)c3ncn(C4CCCCC4)c3n2)c1` was 11.5% (active); that for `COc1ccc(CNCc2cccn2-c2sc(C)c(C)c2C(=O)O)cc1` was 0.477%.

`COc1ccc(Br)cc1C(=O)NCC1COc2ccccc2O1` (stereo not drawn): the activation is 5.44% (active).

As for `CCC(=O)N1CCc2cc(S(=O)(=O)CCC(=O)Nc3ccc(C(=O)OC)cc3)ccc21`, the activation was 0.246%. Turning to `Nc1ccc(C(=O)Nc2nc3ccc(C(=O)N4CCCCC4)cc3s2)cc1`, the activation is -0.249%. The value for `COc1ccc(NC(=O)Cc2ccc(C)cc2)cc1` was -2.5%; that for `CCN(CC)c1nc(Nc2cc(OC)c(OC)c(OC)c2)nc(N2CCOCC2)n1` was 5.49% (active); that for `COc1cccc(OC(=O)c2ccc(F)cc2[N+](=O)[O-])c1` was -5.87%.

Take `COc1ccc(CCNc2cc(C)nc3ncnn23)cc1`: the activation was -0.69%. The value for `COc1cc(/C=N/N=C2/NC(=O)CS2)ccc1OC(=O)c1ccccc1C` was 10.4% (active); that for `CCN(CC)C(=O)C1CCCN(c2ncc(C)c(Nc3ccc(N4CCOCC4)cc3)n2)C1` (stereo not drawn) was 0.13%. The value for `CCC(/C=C1\Sc2ccc(-c3ccccc3)cc2N1CC)=C\c1sc2ccc3ccccc3c2[n+]1CC` was -0.19%; that for `COc1ccc(-c2noc(Nc3ccc(F)cc3)n2)cc1OC` was -0.36%; that for `O=C(Cn1c(=O)n(Cc2cccs2)c(=O)c2cccnc21)Nc1ccc(F)cc1` was 5.75% (active). With `Cc1ccc(C)n1-c1ccc(C(=O)NCC(c2ccco2)N(C)C)cc1` (stereo not drawn) the figure was 0.754%; with `C=CCn1c(SCC(=O)N2c3ccccc3CC2C)nc2sc(C)c(C)c2c1=O` (stereo not drawn), 0.176%; with `O=C(CN(c1cccc([N+](=O)[O-])c1)S(=O)(=O)c1ccccc1)N1CCOCC1`, 0.197%. For the compound `O=C1CN(CC(=O)Nc2c(Cl)cc(Cl)cc2Cl)CCN1`, the activation is 0.357%.

As to `CC(C)C[C@H]1NC(=O)[C@@H]2C[C@H](NCc3cc(F)ccc3F)CN2C1=O`, the activation was -0.818%.

On to `Cc1ccc(S(=O)(=O)N(C)C)cc1NC(=S)NCCc1ccc(O)c(O)c1`, for which the activation is -0.323%. The value for `COc1ccc(C2(NC(=O)CCn3cnc4sc(C)c(C)c4c3=O)CCCCC2)cc1` was 4.94% (active). With `Cc1cc(N2C(=O)c3ccc(Oc4ccc(NC(=O)CSc5ccc(Cl)cc5)cc4)cc3C2=O)no1` the figure was 1.59%. The value for `Cc1c(C(=O)Oc2ccccc2)sc2ncn(Cc3ccccc3F)c(=O)c12` was 1.05%; that for `Cc1cc(OCC(=O)NNC(=O)COc2ccc(Br)cc2Br)cc(C)c1Cl` was 0.12%; that for `CCOC(=O)c1c(NC(=O)Cc2ccc([N+](=O)[O-])cc2)sc(C)c1C` was -0.865%. In the case of `O=C1c2ccccc2C(=O)N1CNc1ccc(Cc2ccncc2)cc1`, the activation was -0.716%.

On to `O=C(Nc1nc2ccccc2[nH]1)c1cc(Cl)ccc1Cl`, for which the activation was -5.18%. With `Cc1cc(NC(=O)CSc2nc(=O)cc(N)n2-c2ccc(F)cc2)no1` the figure was -0.189%. As to `COc1cc(S(=O)(=O)NCCN2CCOCC2)ccc1Br`, the activation is -1.15%.

Turning to `O=C(NNS(=O)(=O)c1ccc([N+](=O)[O-])cc1)Nc1cccc(C(F)(F)F)c1`, the activation was 0.535%. For the compound `CCCNC(=O)c1ccc(Cl)cc1[N+](=O)[O-]`, the activation was 1.13%. With `Cc1ccc(N2C(=O)C3C4c5ccccc5C(CO)(c5ccccc54)C3C2=O)cc1` (stereo not drawn), the activation was -0.914%. With `COc1nc(Nc2ccccc2)nc(-c2ccc(C(=O)NC3CC3)cc2)n1` the figure was 0.979%; with `COc1cccc2cc(C(=O)N(C)C)c(=O)oc12`, 5.93% (active); with `Cc1ccnc(-n2c(=O)c3cc4c(=O)n(-c5cc(C)ccn5)c(=O)c4cc3c2=O)c1`, -0.463%. The value for `Cc1ccc(C2=NN(C(=O)CCC(=O)O)C(c3ccc(C)cc3)C2)cc1` (stereo not drawn) was -1.19%; that for `Fc1cccc(C2=NC3(CCCC3)NC2=S)c1` was 1.94%; that for `O=C(COC(=O)C(Cc1c[nH]c2ccccc12)NC(=O)c1ccco1)c1ccc(Br)cc1` (stereo not drawn) was 0.0528%. With `Cc1[nH]c2ccccc2c1/C=N/NC(=O)/C(=C/c1ccccc1O)NC(=O)c1ccccc1` the figure was -5.34%. Consider `O=C(N/N=C/c1cccc(Cl)c1Cl)c1ccc(O)cc1`, for which the activation was 0.598%. On to `COc1cccc(N(C(=O)c2csnn2)C(C(=O)NC(C)(C)C)c2ccc(F)cc2)c1` (stereo not drawn), for which the activation was 0.396%. Take `FC(F)(F)c1ccc(Nc2nc(NC3CC3)c3ncn(C4CCCCC4)c3n2)cc1`: the activation was 0.642%. Turning to `COCc1cc(C)c(C#N)c(N(C)C)n1`, the activation was 0.894%. With `O=C1/C(=C\c2cccs2)SC(=S)N1Cc1ccco1` the figure was -0.646%. The value for `CCOC(=O)C1=C(c2ccccc2)S/C(=C2/C(=S)C(C)(C)N(C(C)=O)c3cc(C)c(C)cc32)S1` was 1.9%. The value for `O=C(c1ncoc1-c1cccs1)N1CCN(c2ccc(C(F)(F)F)cn2)CC1` was 0.0668%; that for `COc1ccc(C(=O)CSc2nc3sc4c(c3c(=O)n2-c2ccc(Cl)cn2)CCCC4)c(F)c1` was 5.7% (active); that for `Cc1nc2ncnn2c(C)c1Cc1c(F)cccc1Cl` was 0.47%.

`CCOC(=O)c1cnc2c(C)cc(Cl)cc2c1Nc1cccc([N+](=O)[O-])c1`: the activation was -1.43%. With `CC/C(=N\N=C1/NC(=O)C(CC(=O)O)S1)c1ccc(C)cc1` (stereo not drawn) the figure was -1.1%; with `COC(=O)c1cccc(-n2nnnc2SCC(=O)Nc2nc(C(C)(C)C)cs2)c1`, -0.122%; with `Cc1ccccc1C(=O)NCc1nc(-c2ccc(Cl)cc2)no1`, 6.7% (active). `S=C(S)NCCc1c[nH]c2ccccc12`: the activation was -0.43%. The value for `O=C(Nc1ccccc1[N+](=O)[O-])c1ccc2ccccc2n1` was 0.441%; that for `COc1ccc([N+](=O)[O-])cc1NC(=O)C1CC(Cl)=CCC1C(=O)O` (stereo not drawn) was 6.77% (active); that for `CCCn1c(=N)c(C(=O)NC2CCCCC2)cc2c(=O)n3cccc(C)c3nc21` was -0.974%. Regarding `CCOC(=O)C1=C(N)OC2=C(C(=O)CC(C)(C)C2)C1c1cc(OC)ccc1F` (stereo not drawn), the activation was -1.02%. With `COc1ccc(O)c(C(=O)/C=C/c2ccc(F)cc2)c1` the figure was -1.75%; with `CCCCOc1ccc(S(=O)(=O)NC2CCCCC2)cc1`, -1.26%. With `C=CCN1C(=O)CC(C(=O)OC)C12CCN(C1CCN(C(=O)OCC)CC1)CC2` (stereo not drawn) the figure was 12.8% (active); with `Cc1ccc2nc3[nH]c4ccccc4c3nc2c1`, -4.57%; with `COc1cccc(/C=C2/C(=O)NC(=O)N(c3ccccc3F)C2=O)c1`, 4.98% (active).

`CCN(Cc1ccccc1)C(=O)Nc1ccc(-c2cn[nH]c2)cc1OCCN(C)C`: the activation was 0.0869%. Consider `CN(C)c1cccc(Nc2cc(C(=O)Nc3ccc(N4CCOCC4)cc3)ccn2)c1`, for which the activation was 5.03% (active). Regarding `Cc1cc(C)cc(NC(=O)NC2CCN(CC(=O)Nc3cccc(Cl)c3C)CC2)c1`, the activation is 0.14%.

For `O=[N+]([O-])c1ccc(-n2c(-c3ccccc3)nnc2-c2ccccc2)cc1`, the activation is -0.192%. As for `CC(C)(C)C(=O)/C=C/c1ccccc1O`, the activation was 0.824%.

On to `CC(=O)c1c(C)[nH]c(C(=O)N2CCN(c3ccc(Cl)cc3)CC2)c1C`, for which the activation is 5.19% (active).

Consider `Cc1cccc(NC(=O)COc2ccc([N+](=O)[O-])cc2)c1`, for which the activation is 0.0864%. With `COc1ccc(C(=O)CCNC(C(=O)O)C(C)O)cc1` (stereo not drawn), the activation was -0.172%.

For the compound `CCN(CC)C(=O)C1CCCN(c2ncc(C)c(NCc3cccc(C(F)(F)F)c3)n2)C1` (stereo not drawn), the activation was 5.92% (active).

Take `c1ccc(-c2ccccc2OCCNCCN2CCOCC2)cc1`: the activation was -0.471%. In the case of `Cc1cc(C)cc(OCC(=O)NNC(=O)c2cccc(Cl)c2)c1`, the activation was 0.56%.

For the compound `COc1ccc(NC(=O)c2ccc(C(=O)Nc3ccc(OC)cc3)cc2)cc1`, the activation is -0.694%. The value for `Cc1cccc2c(C(=O)N3CCOCC3)cc(-c3ccccc3)nc12` was 0.152%; that for `O=C(CCc1nnc(Cc2cccc(C(F)(F)F)c2)o1)N1CCSCC1` was -0.806%. With `Cc1ccc(-c2noc(CNC(=O)c3cc(C)ccc3C)n2)cc1` the figure was 0.749%; with `COc1ccc(F)c(CC2(CCC(=O)N(CCO)Cc3ccccc3)CCC(=O)N2)c1` (stereo not drawn), -0.346%. `Cc1ccc(Cn2cc(C#N)c([N+](=O)[O-])n2)cc1`: the activation is 2.65%. The value for `CCn1c(C(CC(C)C)NC(=O)C2CC2)nc2cccnc21` (stereo not drawn) was -0.148%. On to `CC1=NOC(=O)/C1=C/c1ccc(-c2cc(C)c(C)cc2[N+](=O)[O-])o1`, for which the activation was 0.0267%.

As for `C(=N\c1nnc2nc[nH]n12)/c1ccco1`, the activation is -0.745%.

With `CCOC(=O)C1=CN(c2ccc(OCC)cc2)C=C(C(=O)OCC)C1c1ccc(OC)cc1`, the activation is 0.997%. The value for `O=C1c2cccnc2C(=O)N1Cc1ccc(S(=O)(=O)NCc2ccccc2Cl)cc1` was -0.655%; that for `COC(=O)c1c(OCc2cccnc2)cc(=O)n2c1CCN(C(C)CSC)CC2` (stereo not drawn) was 0.107%; that for `O=C(CCCCn1c(=O)[nH]c2ccccc2c1=O)N1CCN(c2cccc(Cl)c2)CC1` was -0.11%. Regarding `CCC(=O)Nc1ccc(C(=O)c2ccccc2)cc1NC(=O)CC`, the activation was 0.269%.

For the compound `CC12CCC(C(=O)NC3CCCCC3)(OC1=O)C2(C)C` (stereo not drawn), the activation is 4.96% (active).

For `O=C(CN1C(=O)S/C(=C\c2ccc(Cl)s2)C1=O)Nc1ccccc1F`, the activation was 7.92% (active). The value for `CCOc1ccc(CN2CCN(Cc3ccc4cc(F)ccc4n3)CC2CCO)cc1` (stereo not drawn) was -0.448%; that for `CCN(CC)CCCNCC(=O)Nc1ncc(C)s1` was -1.43%.

As for `O=C(NCc1ccc2c(c1)OCO2)c1ccc(I)cc1`, the activation is -1.11%.
